Measured values taken from a collection of fitness landscapes (doi:10.1016/j.celrep.2020.107928).
In all, about 81,000 sequences were measured (“one-hybrid fitness for binding NBS DNA”: median about -0.1, highest 2% from about 0.36 on). The full list was thinned out, with the highest values kept by preference.

B1: Caulobacter ParB omega fusion; a variant is named by its letters at X, in order, B8GW30 (parent)
chain: MESVVVGEPGMSEGRRGLGRGLSALLGEVDAAPAQAPGEQLGGSREAPIEILQRNPDQPRRTFREEDLEDLSNSIREKGVLQPILVRPSPDTAGEYQIVAGERAWRAAQRAGLKTVPIMVRELDDLAVLEIGIIENVQRADLNVLEEALSYKVLMEKFERTQENIAQTIGKSXSHVANXMRLLXLPDEVQSYLVSGELTAXHARAIAAAADPVALAKQIIEGGLSVRETEALARKAPNLSAGKSKGGRPPRVKDTDTQALESDLSSVLGLDVSIDHRGSTGTLTITYATLEQLDDLCNRLTRGI

Variants of: B1
Assay: one-hybrid fitness for binding NBS DNA (the Noc-binding site; scaled: cognate 1, non-cognate 0); higher = stronger binding
Conditions: with NBS DNA site
How it was run: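 On M9-minus-histidine containing 0.1 mM IPTG and 5 mM 3-AT, E. coli USO cells with a HIS3 reporter, site 19 bp from the promoter, grew 48 hours at 37°C to select Caulobacter ParB libraries randomised at four specificity codons. Plasmids from before and after were Illumina-sequenced, with three replicate libraries pooled and variants under 10 reads left out. Fitness is the log change in variant-to-wild-type read ratio, rescaled against cognate and non-cognate.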

Point of comparison: QQDR, “one-hybrid fitness for binding NBS DNA” value 0.388. Against it:
- GNCM — lower, ≤ 0.2
- LRKY — lower, ≤ 0.2
- GYLG — lower, ≤ 0.2
- KRMH — lower, ≤ 0.2
- FYYR — lower, ≤ 0.2
- DHLS — lower, ≤ 0.2
- ANLH — lower, ≤ 0.2
- SFVC — lower, ≤ 0.2
- PQMI — lower, ≤ 0.2
- AHHY — lower, ≤ 0.2
- RHNK — lower, ≤ 0.2
- QMCI — lower, ≤ 0.2
- PANW — lower, ≤ 0.2
- VVKL — lower, ≤ 0.2
- QRMS — higher, 0.623
- QRMP — lower, ≤ 0.2
- QTMN — lower, ≤ 0.2
- QRML — lower, 0.219
- QRMH — higher, 0.499
- QTMS — higher, 0.463
- QPMY — lower, ≤ 0.2
- QCMY — lower, ≤ 0.2
- QRMN — lower, 0.295
- QRMD — lower, 0.26
- QTMH — lower, 0.263
- QRMY — higher, 0.463
- YNGT — lower, ≤ 0.2
- HRHE — lower, ≤ 0.2
- VIRT — lower, ≤ 0.2
- WQEG — lower, ≤ 0.2
- FKND — lower, ≤ 0.2
- AVDT — lower, ≤ 0.2
- IGHS — lower, ≤ 0.2
- QQIT — higher, 0.389
- QQPH — lower, ≤ 0.2
- QQID — lower, ≤ 0.2
- QQIS — lower, 0.352
- QQPT — lower, 0.379
- QQPS — lower, 0.26
- MQSG — lower, ≤ 0.2
- VVCV — lower, ≤ 0.2
- YLMA — lower, ≤ 0.2
- QYTN — lower, ≤ 0.2
- QYTH — lower, 0.202
- QYTT — higher, 0.401
- QYTP — lower, ≤ 0.2
- QYTM — lower, ≤ 0.2
- QYTS — higher, 0.396
- QYTD — lower, ≤ 0.2
- QYTR — higher, 0.572
- QYTY — lower, ≤ 0.2
- AEMG — lower, ≤ 0.2
- GTMM — lower, ≤ 0.2
- HAVV — lower, ≤ 0.2
- QQNH — lower, 0.355
- QQNR — higher, 0.786
- QQDC — lower, ≤ 0.2
- QQND — lower, ≤ 0.2
- QQDP — lower, ≤ 0.2
- MWSL — lower, ≤ 0.2
- SQER — lower, ≤ 0.2
- THTW — lower, ≤ 0.2
- TSGY — lower, ≤ 0.2
- ASWL — lower, ≤ 0.2
- TAQM — lower, ≤ 0.2
- QTME — lower, ≤ 0.2
- QAFD — lower, ≤ 0.2
- QAFR — higher, 0.427
- QAAD — lower, ≤ 0.2
- QAFS — lower, 0.218
- QAAN — lower, ≤ 0.2
- QAAR — higher, 0.511
- PSVW — lower, ≤ 0.2
- VMFK — lower, ≤ 0.2
- EIKV — lower, ≤ 0.2
- RPPM — lower, ≤ 0.2
- RARR — higher, 0.635
- RADR — lower, ≤ 0.2
- RALR — lower, 0.32
- RAGP — lower, ≤ 0.2
- RANR — higher, 0.507
- RAGR — higher, 0.471
- RAYR — higher, 0.412
- RAIR — lower, 0.207
- RAPR — lower, ≤ 0.2
- RANN — lower, ≤ 0.2
- RAWR — lower, 0.248
- RAGH — lower, ≤ 0.2
- YIKT — lower, ≤ 0.2
- MVAC — lower, ≤ 0.2
- NQHS — lower, ≤ 0.2
- NVTV — lower, ≤ 0.2
- SDLG — lower, ≤ 0.2
- PSTD — lower, ≤ 0.2
- PRAY — lower, ≤ 0.2
- THTY — lower, ≤ 0.2
- TQQW — lower, ≤ 0.2
- PELM — lower, ≤ 0.2
- PRWT — lower, ≤ 0.2
- RAQH — lower, ≤ 0.2
- RAQM — lower, ≤ 0.2
- RACH — lower, ≤ 0.2
- RACR — lower, 0.379
- RAHR — higher, 0.487
- RAQR — higher, 0.43
- RASD — lower, ≤ 0.2
- RAHH — lower, ≤ 0.2
- RACP — lower, ≤ 0.2
- RASR — higher, 0.417
- RASP — lower, ≤ 0.2
- RAHP — lower, ≤ 0.2
- FSRL — lower, ≤ 0.2
- GGQY — lower, ≤ 0.2
- MRLP — lower, ≤ 0.2
- AHPF — lower, ≤ 0.2
- YNKI — lower, ≤ 0.2
- KTLA — lower, ≤ 0.2
- NNIC — lower, ≤ 0.2
- PFKH — lower, ≤ 0.2
- HTRG — lower, ≤ 0.2
- QMRS — higher, 0.691
- QMDN — lower, ≤ 0.2
- QMYN — lower, ≤ 0.2
- QMLS — lower, 0.317
- QMRH — higher, 0.584
- QMRD — lower, 0.277
- QMYS — higher, 0.405
- QMRF — lower, 0.303
- QMIS — lower, 0.289
- QMRN — higher, 0.439
- QMRP — lower, 0.291
- QMPS — lower, 0.235
- AQGA — lower, ≤ 0.2
- NRGC — lower, ≤ 0.2
- PIMT — lower, ≤ 0.2
- PWNH — lower, ≤ 0.2
- RINY — lower, ≤ 0.2
- GPRC — lower, ≤ 0.2
- TMHE — lower, ≤ 0.2
- KEWT — lower, ≤ 0.2
- MTEF — lower, ≤ 0.2
- QMAD — lower, ≤ 0.2
- QMAH — lower, 0.231
- QMAS — higher, 0.389
- VIGG — lower, ≤ 0.2
- QMKK — higher, 0.436
- QMPK — lower, ≤ 0.2
- QKVK — lower, ≤ 0.2
- QKIK — lower, ≤ 0.2
- QKKK — higher, 0.437
- QPKK — lower, ≤ 0.2
- QLKK — lower, 0.346
- QTSK — lower, 0.224
- QCKK — higher, 0.485
- QMWK — lower, ≤ 0.2
- QTKK — higher, 0.596
- QTVK — lower, ≤ 0.2
- THAP — lower, ≤ 0.2
- SMSM — lower, ≤ 0.2
- VLYQ — lower, ≤ 0.2
- MNTI — lower, ≤ 0.2
- MEPN — lower, ≤ 0.2
- DERT — lower, ≤ 0.2
- AAYK — lower, ≤ 0.2
- LNIG — lower, ≤ 0.2
- VYES — lower, ≤ 0.2
- PHHR — lower, ≤ 0.2
- NAEF — lower, ≤ 0.2
- NGVK — lower, ≤ 0.2
- AANT — lower, ≤ 0.2
- QSKK — higher, 0.412
- QAKK — higher, 0.396
- QRLK — lower, 0.329
- QRKK — higher, 0.777
- QSVK — lower, ≤ 0.2
- QHKK — higher, 0.416
- QAHK — lower, ≤ 0.2
- QHRK — lower, 0.362
- QHQK — lower, ≤ 0.2
- QRVK — lower, 0.218
- QIKK — lower, 0.243
- QAVK — lower, ≤ 0.2
- TDTW — lower, ≤ 0.2
- VHWG — lower, ≤ 0.2
- DTCT — lower, ≤ 0.2
- VLPC — lower, ≤ 0.2
- GGCG — lower, ≤ 0.2
- PDVF — lower, ≤ 0.2
- YPIT — lower, ≤ 0.2
- SGYG — lower, ≤ 0.2
- SCFT — lower, ≤ 0.2
- METY — lower, ≤ 0.2
- RRMD — lower, ≤ 0.2
- RCMH — lower, ≤ 0.2
- RRMP — lower, ≤ 0.2
- RRMS — higher, 0.628
- RRMH — higher, 0.403
- RRMN — lower, 0.245
- TKWD — lower, ≤ 0.2
- AEDA — lower, ≤ 0.2
- APCN — lower, ≤ 0.2
- YRRI — lower, ≤ 0.2
- AVHL — lower, ≤ 0.2
- TDRM — lower, ≤ 0.2
- TYEH — lower, ≤ 0.2
- HSVS — lower, ≤ 0.2
- ARTM — lower, ≤ 0.2
- HHLA — lower, ≤ 0.2
- QTMD — lower, ≤ 0.2
- QYMN — lower, ≤ 0.2
- QMMS — lower, 0.333
- QMMF — lower, ≤ 0.2
- QYMT — higher, 0.416
- QTMP — lower, ≤ 0.2
- QMMT — lower, 0.378
- QYMY — higher, 0.453
- QYMP — lower, ≤ 0.2
- QYMS — lower, 0.314
- QYMH — lower, ≤ 0.2
- QTMT — higher, 0.551
- CSAE — lower, ≤ 0.2
- YFMR — lower, ≤ 0.2
- TNFF — lower, ≤ 0.2
- AHDA — lower, ≤ 0.2
- FHFL — lower, ≤ 0.2
- CNVL — lower, ≤ 0.2
- HYMT — lower, ≤ 0.2
- QLMT — lower, 0.34
- QKMY — lower, 0.224
- QSMT — lower, 0.368
- QRMT — higher, 0.729
- QAMT — lower, 0.346
- QPMT — lower, ≤ 0.2
- QCMT — higher, 0.477
- QRMC — lower, 0.333
- QIMT — lower, 0.219
- QKMN — lower, ≤ 0.2
- QRMG — lower, 0.329
- QKMT — higher, 0.424
- QLVV — lower, ≤ 0.2
- KKDV — lower, ≤ 0.2
- RLWA — lower, ≤ 0.2
- WGTT — lower, ≤ 0.2
- PARD — lower, ≤ 0.2
- RCAQ — lower, ≤ 0.2
- FSIR — lower, ≤ 0.2
- RTAF — lower, ≤ 0.2
- RTFP — lower, ≤ 0.2
- RTFT — higher, 0.417
- RTFH — lower, ≤ 0.2
- RTAT — higher, 0.499
- RTAQ — lower, ≤ 0.2
- YRWR — lower, ≤ 0.2
- QYAW — lower, ≤ 0.2
- CWPD — lower, ≤ 0.2
- IVKR — lower, ≤ 0.2
- TREN — lower, ≤ 0.2
- RVVT — lower, 0.261
- RVKS — higher, 0.578
- RVKT — higher, 0.652
- RVKH — lower, 0.321
- RVKR — higher, 0.665
- RVVR — lower, 0.3
- RVKP — lower, ≤ 0.2
- RVKD — lower, ≤ 0.2
- RVKN — lower, 0.203
- DVAM — lower, ≤ 0.2
- FLSS — lower, ≤ 0.2
- SKYT — lower, ≤ 0.2
- PHGE — lower, ≤ 0.2
- KVPL — lower, ≤ 0.2
- QVKY — lower, 0.383
- QVKM — lower, 0.229
- QVKQ — lower, 0.241
- QVKH — lower, 0.38
- QVKN — lower, ≤ 0.2
- QVKS — higher, 0.49
- QVVT — lower, 0.248
- QVKT — higher, 0.564
- QVKP — lower, ≤ 0.2
- QVYY — lower, ≤ 0.2
- QVKD — lower, ≤ 0.2
- QVVY — lower, ≤ 0.2
- MVLL — lower, ≤ 0.2
- KYVG — lower, ≤ 0.2
- NCLS — lower, ≤ 0.2
- FLLI — lower, ≤ 0.2
- SFTN — lower, ≤ 0.2
- QSWH — lower, ≤ 0.2
- PPWR — lower, ≤ 0.2
- RQTT — higher, 0.487
- RQTN — lower, ≤ 0.2
- RQTR — higher, 0.497
- RQTQ — lower, ≤ 0.2
- RQTS — higher, 0.436
- RQTP — lower, ≤ 0.2
- RQTM — lower, ≤ 0.2
- RQTH — lower, ≤ 0.2
- RQTD — lower, ≤ 0.2
- KQNL — lower, ≤ 0.2
- SITL — lower, ≤ 0.2
- CLCV — lower, ≤ 0.2
- LGTW — lower, ≤ 0.2
- DDVR — lower, ≤ 0.2
- LTIS — lower, ≤ 0.2
